Reference: the supplement of paper PMC10849652
Of roughly 7,900 targets only a part is listed; those with a hit were picked by preference. About 0.6% of all pairs of compound and target were hits.

These targets were tested with Cc1cccc(CC(=O)N2CCc3c2ccc(-c2cn(C)c4ncnc(N)c24)c3F)n1 (assay: log2 fold change, soluble protein after heating vs DMSO (PISA); higher = thermal stabilisation; K562 cells, 10 uM, 30 min; active = over 0.2 and 3.5 SD of the protein, either way, in both replicates (recomputed)).
Procedure, shortened: (§1)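 Thermal stability values are relative to control samples and come from duplicates. They are expressed as log2 fold changes. For measurement, K562 cells (2×10^6 cells/mL) received 10 μM compound for 30 min, and aliquots were heated for 3 min over 48°C-58°C, pooled, and extracted at 4°C in PBS with 0.5% NP-40. Soluble protein, the supernatant after 21,000xg for 90 min, was quantified by TMTpro 16plex LC-MS/MS with equalised channel sums.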

Sequence of UniProt Q9NQW7 (Q9NQW7 whole entry, looked up): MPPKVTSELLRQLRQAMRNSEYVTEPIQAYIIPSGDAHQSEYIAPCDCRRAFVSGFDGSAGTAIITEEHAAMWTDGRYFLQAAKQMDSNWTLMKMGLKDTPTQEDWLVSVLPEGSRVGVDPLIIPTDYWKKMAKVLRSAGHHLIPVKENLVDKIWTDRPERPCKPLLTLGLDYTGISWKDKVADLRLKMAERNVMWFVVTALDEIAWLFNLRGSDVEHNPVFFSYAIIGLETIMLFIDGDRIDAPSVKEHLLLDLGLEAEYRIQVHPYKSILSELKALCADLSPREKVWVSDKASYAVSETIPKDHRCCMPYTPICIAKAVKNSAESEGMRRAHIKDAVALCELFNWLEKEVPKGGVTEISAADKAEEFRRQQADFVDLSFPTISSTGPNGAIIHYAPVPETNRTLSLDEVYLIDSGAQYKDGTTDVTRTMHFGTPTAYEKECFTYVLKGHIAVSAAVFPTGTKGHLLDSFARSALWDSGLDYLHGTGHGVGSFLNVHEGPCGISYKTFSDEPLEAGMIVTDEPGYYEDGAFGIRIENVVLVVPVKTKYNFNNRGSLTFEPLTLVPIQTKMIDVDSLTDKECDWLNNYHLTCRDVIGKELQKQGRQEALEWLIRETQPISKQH
Sequence of UniProt Q9Y4E6 (Q9Y4E6 whole entry, looked up): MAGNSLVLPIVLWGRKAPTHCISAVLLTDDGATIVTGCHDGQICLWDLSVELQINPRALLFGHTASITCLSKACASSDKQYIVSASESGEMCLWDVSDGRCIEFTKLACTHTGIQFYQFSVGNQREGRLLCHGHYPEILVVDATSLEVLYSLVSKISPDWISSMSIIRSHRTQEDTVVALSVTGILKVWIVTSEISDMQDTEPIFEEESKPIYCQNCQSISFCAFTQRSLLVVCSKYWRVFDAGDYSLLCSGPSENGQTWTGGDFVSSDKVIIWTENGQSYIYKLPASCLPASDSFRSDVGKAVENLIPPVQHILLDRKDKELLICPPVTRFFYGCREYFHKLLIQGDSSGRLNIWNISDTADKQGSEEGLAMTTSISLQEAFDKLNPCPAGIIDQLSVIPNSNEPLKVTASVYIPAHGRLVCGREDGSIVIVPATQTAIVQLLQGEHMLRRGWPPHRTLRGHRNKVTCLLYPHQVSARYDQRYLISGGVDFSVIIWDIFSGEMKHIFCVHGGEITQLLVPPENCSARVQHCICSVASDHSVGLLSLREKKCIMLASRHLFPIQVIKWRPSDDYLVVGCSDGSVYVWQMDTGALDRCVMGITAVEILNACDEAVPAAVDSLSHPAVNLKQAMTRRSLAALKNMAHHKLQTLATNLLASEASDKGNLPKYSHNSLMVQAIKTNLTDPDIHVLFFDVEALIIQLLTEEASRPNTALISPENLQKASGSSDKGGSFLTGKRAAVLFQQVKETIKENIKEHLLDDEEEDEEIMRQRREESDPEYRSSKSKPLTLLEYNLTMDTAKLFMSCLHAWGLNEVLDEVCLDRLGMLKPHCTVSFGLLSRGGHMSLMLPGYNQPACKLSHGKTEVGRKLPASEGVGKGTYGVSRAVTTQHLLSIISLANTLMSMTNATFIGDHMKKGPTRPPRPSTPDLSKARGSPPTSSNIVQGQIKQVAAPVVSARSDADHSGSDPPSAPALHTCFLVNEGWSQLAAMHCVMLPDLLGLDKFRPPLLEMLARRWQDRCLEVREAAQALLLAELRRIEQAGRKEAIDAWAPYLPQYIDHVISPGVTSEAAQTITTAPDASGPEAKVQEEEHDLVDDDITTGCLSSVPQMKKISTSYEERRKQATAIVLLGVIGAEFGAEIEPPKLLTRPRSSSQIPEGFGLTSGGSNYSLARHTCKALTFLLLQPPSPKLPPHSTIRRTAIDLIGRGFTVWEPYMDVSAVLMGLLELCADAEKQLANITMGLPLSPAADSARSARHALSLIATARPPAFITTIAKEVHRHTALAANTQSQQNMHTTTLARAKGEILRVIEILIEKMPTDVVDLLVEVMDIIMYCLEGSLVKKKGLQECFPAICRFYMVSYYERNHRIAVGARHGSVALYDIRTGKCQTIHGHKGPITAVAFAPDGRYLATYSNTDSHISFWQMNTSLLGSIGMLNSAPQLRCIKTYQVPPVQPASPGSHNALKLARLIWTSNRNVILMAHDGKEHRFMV
Sequence of UniProt Q9BZI7 (Q9BZI7 whole entry, looked up): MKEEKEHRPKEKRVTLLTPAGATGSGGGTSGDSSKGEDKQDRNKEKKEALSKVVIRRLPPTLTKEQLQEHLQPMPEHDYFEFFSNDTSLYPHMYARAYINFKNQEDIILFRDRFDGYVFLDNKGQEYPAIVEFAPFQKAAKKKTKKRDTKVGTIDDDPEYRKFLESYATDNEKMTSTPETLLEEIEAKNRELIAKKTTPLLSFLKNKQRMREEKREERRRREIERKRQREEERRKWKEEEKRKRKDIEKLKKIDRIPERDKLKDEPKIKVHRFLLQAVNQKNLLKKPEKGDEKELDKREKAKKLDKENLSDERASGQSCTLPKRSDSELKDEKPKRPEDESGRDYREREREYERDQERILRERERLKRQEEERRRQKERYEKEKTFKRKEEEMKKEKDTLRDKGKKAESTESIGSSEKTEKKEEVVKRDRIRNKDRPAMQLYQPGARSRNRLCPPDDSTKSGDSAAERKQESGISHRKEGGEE
Sequence of UniProt Q16881 (Q16881 whole entry, looked up): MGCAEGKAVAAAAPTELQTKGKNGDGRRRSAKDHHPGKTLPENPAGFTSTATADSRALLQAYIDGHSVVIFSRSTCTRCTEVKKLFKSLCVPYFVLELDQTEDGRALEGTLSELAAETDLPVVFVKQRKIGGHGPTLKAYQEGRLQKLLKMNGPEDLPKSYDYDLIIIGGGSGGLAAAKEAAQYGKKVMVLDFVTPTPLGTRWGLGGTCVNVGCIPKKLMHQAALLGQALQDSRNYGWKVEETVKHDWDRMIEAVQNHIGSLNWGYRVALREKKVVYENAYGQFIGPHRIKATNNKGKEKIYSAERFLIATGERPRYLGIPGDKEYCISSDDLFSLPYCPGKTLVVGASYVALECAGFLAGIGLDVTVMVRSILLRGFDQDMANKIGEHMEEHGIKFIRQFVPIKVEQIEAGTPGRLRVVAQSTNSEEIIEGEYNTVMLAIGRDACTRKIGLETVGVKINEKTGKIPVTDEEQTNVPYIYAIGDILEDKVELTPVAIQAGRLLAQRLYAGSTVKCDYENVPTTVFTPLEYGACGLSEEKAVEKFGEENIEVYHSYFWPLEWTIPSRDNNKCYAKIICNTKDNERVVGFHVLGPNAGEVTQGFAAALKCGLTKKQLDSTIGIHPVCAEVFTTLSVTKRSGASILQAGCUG
Sequence of UniProt A0PJW6 (A0PJW6 whole entry, looked up): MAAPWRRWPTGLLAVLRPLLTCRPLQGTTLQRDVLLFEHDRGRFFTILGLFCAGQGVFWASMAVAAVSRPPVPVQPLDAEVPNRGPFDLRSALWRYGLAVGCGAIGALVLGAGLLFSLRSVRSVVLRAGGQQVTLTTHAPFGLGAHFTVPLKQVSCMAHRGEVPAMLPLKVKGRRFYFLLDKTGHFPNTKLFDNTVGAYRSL
Sequence of UniProt O14787 (O14787 whole entry, looked up): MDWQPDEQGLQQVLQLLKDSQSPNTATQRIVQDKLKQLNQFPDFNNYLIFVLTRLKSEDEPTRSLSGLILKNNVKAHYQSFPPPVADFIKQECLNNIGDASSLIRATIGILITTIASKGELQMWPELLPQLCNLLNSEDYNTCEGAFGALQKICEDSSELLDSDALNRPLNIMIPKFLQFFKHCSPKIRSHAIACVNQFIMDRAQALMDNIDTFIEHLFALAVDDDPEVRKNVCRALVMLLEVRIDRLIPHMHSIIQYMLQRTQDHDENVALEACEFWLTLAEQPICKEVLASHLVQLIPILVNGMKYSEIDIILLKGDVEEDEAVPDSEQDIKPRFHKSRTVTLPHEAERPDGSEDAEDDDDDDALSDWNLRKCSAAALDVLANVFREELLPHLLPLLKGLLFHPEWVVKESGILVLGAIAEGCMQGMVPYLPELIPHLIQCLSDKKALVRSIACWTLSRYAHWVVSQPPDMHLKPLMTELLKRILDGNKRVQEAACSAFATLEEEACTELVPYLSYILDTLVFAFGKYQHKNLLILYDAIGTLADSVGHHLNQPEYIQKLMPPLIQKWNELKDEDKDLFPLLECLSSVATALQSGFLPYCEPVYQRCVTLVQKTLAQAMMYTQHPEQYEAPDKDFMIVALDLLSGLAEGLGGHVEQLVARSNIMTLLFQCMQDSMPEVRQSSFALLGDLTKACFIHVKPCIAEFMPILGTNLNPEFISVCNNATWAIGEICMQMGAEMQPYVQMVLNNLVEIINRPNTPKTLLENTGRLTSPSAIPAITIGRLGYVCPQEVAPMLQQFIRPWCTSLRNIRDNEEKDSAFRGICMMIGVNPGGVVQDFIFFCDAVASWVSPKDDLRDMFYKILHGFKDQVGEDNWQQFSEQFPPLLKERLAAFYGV
Sequence of UniProt P13010 (P13010 whole entry, looked up): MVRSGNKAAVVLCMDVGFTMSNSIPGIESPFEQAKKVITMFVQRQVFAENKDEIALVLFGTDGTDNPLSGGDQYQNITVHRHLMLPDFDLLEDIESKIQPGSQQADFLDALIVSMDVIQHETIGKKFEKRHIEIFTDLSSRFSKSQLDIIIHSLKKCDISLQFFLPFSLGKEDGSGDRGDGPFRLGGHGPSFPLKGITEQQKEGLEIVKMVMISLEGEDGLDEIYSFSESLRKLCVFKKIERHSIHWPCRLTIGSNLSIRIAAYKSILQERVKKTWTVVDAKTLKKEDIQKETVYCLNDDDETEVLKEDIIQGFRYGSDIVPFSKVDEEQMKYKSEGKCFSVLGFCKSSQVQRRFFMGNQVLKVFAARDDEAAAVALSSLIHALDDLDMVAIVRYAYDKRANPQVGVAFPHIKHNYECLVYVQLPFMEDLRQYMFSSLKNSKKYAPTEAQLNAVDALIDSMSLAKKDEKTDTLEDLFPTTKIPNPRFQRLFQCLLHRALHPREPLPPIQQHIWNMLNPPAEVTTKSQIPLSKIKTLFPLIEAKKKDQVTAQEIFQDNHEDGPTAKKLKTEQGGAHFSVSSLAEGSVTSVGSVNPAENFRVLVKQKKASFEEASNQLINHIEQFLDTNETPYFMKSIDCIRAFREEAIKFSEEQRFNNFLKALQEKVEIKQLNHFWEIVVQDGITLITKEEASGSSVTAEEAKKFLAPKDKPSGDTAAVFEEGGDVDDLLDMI

log2 fold change, inactive:
TRAPPC2L (UniProt Q9UL33) -0.02
UGDH (UniProt O60701) 0.062
WDR7 (UniProt Q9Y4E6) 0.082
TOMM5 isoform 2 (UniProt Q8N4H5) -0.114
USP7 (UniProt Q93009) 0.097
TYW1 (UniProt Q9NV66) 0.033
UBR2 (UniProt Q8IWV8) 0.072
TMEM161A (UniProt Q9NX61) 0.043
XPNPEP1 isoform 3 (UniProt Q9NQW7) -0.013
XRCC6 (UniProt P12956) 0.032
TNPO2 (UniProt O14787) 0.129
TRMT10C (UniProt Q7L0Y3) 0.107
UHRF1BP1L (UniProt A0JNW5) -0.002
TUBA4A (UniProt P68366) -0.028
USP3 (UniProt Q9Y6I4) -0.009
WBP4 (UniProt O75554) 0.14
VTA1 (UniProt Q9NP79) 0.081
UBE3D (UniProt Q7Z6J8) -0.047
VPS16 (UniProt Q9H269) 0.178
TXNRD1 (UniProt Q16881) -0.011
TMEM177 (UniProt Q53S58) 0.054
WDCP (UniProt Q9H6R7) -0.05
TMEM223 (UniProt A0PJW6) -0.005
VRK1 (UniProt Q99986) 0.078
UBE2S (UniProt Q16763) -0.08
XRCC5 (UniProt P13010) 0.07
TMEM9 (UniProt Q9P0T7) -0.048
TRMT10A (UniProt Q8TBZ6) -0.022
TNPO1 (UniProt Q92973) 0.022
WARS2 (UniProt Q9UGM6) 0.016
VPS53 isoform 4 (UniProt Q5VIR6) 0.036
TSG101 (UniProt Q99816) -0.034
U2AF1 isoform 2 (UniProt Q01081) -0.06
UPF3B (UniProt Q9BZI7) 0.055
VPS50 (UniProt Q96JG6) 0.088
TTC38 (UniProt Q5R3I4) 0.021

Each target was assayed with Cc1cn(-c2cc(NC(=O)c3ccc(C)c(Nc4nccc(-c5cccnc5)n4)c3)cc(C(F)(F)F)c2)cn1 [nilotinib] in the same assay as above.
Procedure, shortened: as §1

log2 fold change, inactive:
TRAPPC2L (UniProt Q9UL33) -0.062
UGDH (UniProt O60701) -0.045
WDR7 (UniProt Q9Y4E6) -0.089
TOMM5 isoform 2 (UniProt Q8N4H5) 0.079
USP7 (UniProt Q93009) -0.076
TYW1 (UniProt Q9NV66) -0.107
UBR2 (UniProt Q8IWV8) 0.02
TMEM161A (UniProt Q9NX61) -0.157
XPNPEP1 isoform 3 (UniProt Q9NQW7) -0.036
XRCC6 (UniProt P12956) -0.067
TNPO2 (UniProt O14787) -0.122
TRMT10C (UniProt Q7L0Y3) -0.043
UHRF1BP1L (UniProt A0JNW5) 0.105
TUBA4A (UniProt P68366) -0.011
USP3 (UniProt Q9Y6I4) -0.125
WBP4 (UniProt O75554) 0.001
VTA1 (UniProt Q9NP79) -0.07
UBE3D (UniProt Q7Z6J8) 0.043
VPS16 (UniProt Q9H269) -0.038
TXNRD1 (UniProt Q16881) 0.097
TMEM177 (UniProt Q53S58) -0.001
WDCP (UniProt Q9H6R7) -0.149
TMEM223 (UniProt A0PJW6) 0.032
VRK1 (UniProt Q99986) -0.074
UBE2S (UniProt Q16763) -0.008
XRCC5 (UniProt P13010) -0.12
TMEM9 (UniProt Q9P0T7) -0.017
TRMT10A (UniProt Q8TBZ6) 0.005
TNPO1 (UniProt Q92973) -0.037
WARS2 (UniProt Q9UGM6) -0.086
VPS53 isoform 4 (UniProt Q5VIR6) -0.1
TSG101 (UniProt Q99816) -0.014
U2AF1 isoform 2 (UniProt Q01081) -0.017
UPF3B (UniProt Q9BZI7) -0.15
VPS50 (UniProt Q96JG6) -0.074
TTC38 (UniProt Q5R3I4) 0.038
